Compound activity: PubChem BioAssay, National Center for Advancing Translational Sciences (NCATS)
gsp antag: gsp mutant antagonism; gsp-mutant cells, cAMP HTRF, 30 min; Potency, µM (series often up to 76.9 µM), for the others: at the top dose activity change, negative = inhibition, actives largely listed as inhibitors; 340,000 compounds, 0.4% hits; calls by dose curve; cell line not stated here;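 note: intracellular cAMP measured with PDE inhibitor Ro 20-1724 present during compound exposure; potency is the fitted concentration of half-maximal effect; % is set by controls: 0 for no effect and ±100 for the full control effect; nearly all actives have a fitted effect of over 65% in size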
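Cells, 2000/well, grown 16–24 h in DMEM 10% FBS with 0.5 mg/ml G418, then compounds plus […] (300 uM addition stock), 30 min at 37C. cAMP read by HTRF (cAMP-d2 and anti-cAMP antibody-K in lysis buffer) after 30 min RT.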
gsp ag: agonists of gsp mutant (McCune-Albright syndrome); 340,000 compounds, 0.13% hits; Potency, µM (highest dose often 76.9 µM), for inactives: at the top dose activation (cAMP increase), most hits filed as activators; gsp mutant cells, cAMP HTRF, 30 min; AID 624287; active = well fitted activation curve with a large enough effect; inconclusive = small, poorly fitted or top-dose-only effect, or another doubt; inactive = no such curve, though single readings can be large or run the other way; cell line not stated here;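 note: phosphodiesterase inhibitor Ro 20-1724 added with compounds to block cAMP breakdown; potency is the fitted concentration of half-maximal effect; nearly all actives have a fitted effect of over 60% in size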
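Cells stably selected in G418 were plated at 2000/well, grown 16-24 hr, then given compounds in DMSO with the PDE inhibitor […] (300 uM solution added) for 30 min at 37C; cAMP was read by HTRF.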
RXFP1 agonist: agonists of human relaxin receptor RXFP1 | 370,000 compounds, 0.3% hits | Potency, µM (top dose mostly 57.5 µM), inactives show top-dose activation, usual class: activators | Q9HBX9 | HEK293T-RXFP1 cAMP TR-FRET, 30 min; response scale: percent of porcine relaxin response, buffer zero; active = well fitted activation curve with a large enough effect; inconclusive = small, poorly fitted or top-dose-only effect; note: potency is the fitted concentration of half-maximal effect; % is set by controls: 0 for no effect and ±100 for the full control effect; nearly all actives have a fitted effect of over 60% in size
Target sequence (Q9HBX9 whole entry, looked up): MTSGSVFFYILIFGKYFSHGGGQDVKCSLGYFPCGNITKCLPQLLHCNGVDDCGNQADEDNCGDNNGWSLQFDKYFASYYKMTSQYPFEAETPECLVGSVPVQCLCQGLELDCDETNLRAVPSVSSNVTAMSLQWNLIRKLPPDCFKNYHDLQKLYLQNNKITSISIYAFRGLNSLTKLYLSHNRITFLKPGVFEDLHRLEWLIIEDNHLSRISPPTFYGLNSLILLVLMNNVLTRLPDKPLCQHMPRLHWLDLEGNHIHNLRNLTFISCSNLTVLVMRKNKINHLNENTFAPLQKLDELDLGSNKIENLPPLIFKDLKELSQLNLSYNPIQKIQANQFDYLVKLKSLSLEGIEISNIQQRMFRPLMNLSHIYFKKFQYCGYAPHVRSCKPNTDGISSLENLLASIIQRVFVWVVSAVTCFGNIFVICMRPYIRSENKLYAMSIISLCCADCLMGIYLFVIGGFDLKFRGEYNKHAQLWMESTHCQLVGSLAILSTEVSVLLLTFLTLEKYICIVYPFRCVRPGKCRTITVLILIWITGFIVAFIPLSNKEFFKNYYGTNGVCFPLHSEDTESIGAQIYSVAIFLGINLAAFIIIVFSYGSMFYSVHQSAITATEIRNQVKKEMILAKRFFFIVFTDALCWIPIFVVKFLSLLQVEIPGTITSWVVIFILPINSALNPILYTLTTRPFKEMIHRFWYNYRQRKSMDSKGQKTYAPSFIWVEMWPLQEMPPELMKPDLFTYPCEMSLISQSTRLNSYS
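HEK293T cells stably expressing RXFP1 were pretreated with the PDE4 inhibitor Ro 20174, exposed to compounds for 30 min at 37C, lysed, and cAMP was read by TR-FRET. Data normalized to buffer (basal) and 29 nM porcine relaxin (100%).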
Akt phos inh: inhibitors of Akt phosphorylation; Neuro2A IGF-stimulated pAkt S473 HTRF, 20 min; hits give low values; activity change, % for hits at 50 µM; 360,000 compounds, 0.32% hits; AID 651550; in the data active = activity change below about -80%; inconclusive = mostly about -51% to -80%; note: % is set by controls: 0 for no effect and ±100 for the full control effect
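Neuro2A cells in DMEM with 0.5% FBS, overnight at 37 deg C, given compound at single 50 µM final, then IGF (6 nM final) for 20 min at 37 deg C. Lysed; phospho-Akt Ser473 by HTRF after 24 h, 665/615 ratio.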
RXFP1 antag: RXFP1 (human) relaxin receptor antagonism | Q9HBX9 | HEK293-RXFP1, relaxin-stimulated cAMP HTRF, 30 min; hits give low values | activity change, negative = inhibition, % at 57.5 µM | 350,000 compounds, 0.59% hits | AID 1259400;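 active = activity change of -60% or lower, but not beyond a set lower limit; inconclusive = change between -60% and -40%, or beyond the set limit; inactive = change above -40%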; note: % is set by controls: 0 for no effect and ±100 for the full control effect
Active calls of the source: *; i = inactive; ? = inconclusive; nt = no result shown; [ ] = another dose, or the depositor's remark. In the library only some 1.2% were active in any assay of this set; here they are far more common.

SMILES | gsp antag | gsp ag | RXFP1 agonist | Akt phos inh | RXFP1 antag
COc1ccccc1N1CCN(C(=O)c2cc3c(C)nc4ccccc4c3o2)CC1 | -27.4% | 7.5% | 1.1% | i | -62.3*
Cc1c(C(=O)Nc2ccc(F)cc2)c2ccccn2c1CCc1ccncc1 | 11.2µM* | 2.4%[15.4 µM] | 0.1% | i | -16.0
Cc1cnc(Nc2nc3ccccc3o2)nc1C(=O)Nc1cccc(C(F)(F)F)c1 | 15.1% | -18.0% | -0.3% | -94.5%* | -13.5
NC(=O)c1ccccc1N/C=C1\CCCCC1=O | 50.1µM* | 20.7% | -0.1% | i | 1.5
CCC(CC)c1nn2c(N)c(/C=C3\C=Nc4ccccc43)c(=O)nc2s1 | 3.4% | -1.6%[15.4 µM] | -0.7% | i | -6.9
Cc1ccc(S(=O)(=O)NCCC(=O)N2CCN(S(=O)(=O)c3cccc(F)c3)CC2)cc1C | -20.2% | 18.5%[15.4 µM] | 0.1% | i | -67.0*
Cc1ccc(CNC(=O)c2c3c(nc4ccccc24)C(=O)N(C2CCCCC2)C3)cc1 | nt | nt | 2.1% | nt | -19.5
CCCn1ccc2c(OCC(=O)Nc3ccccc3C(=O)OCC)cccc2c1=O | nt | nt | 2.1% | nt | nt
C1=C(c2ccccc2)Nc2nnnn2C1c1cccs1 (centres undefined) | 8.0% | 1.4% | 0.9% | -110.5%* | ?
CCOC(=O)/C(=N\Nc1ccccc1Cl)N1CC(C)OC(C)C1 (centres undefined) | -13.2% | 26.1% | 1.6% | i | -67.3*
COc1cc(OC)cc(-c2nc3ccccc3c(=O)o2)c1 | -12.7% | -12.0% | -2.2% | -99.3%* | -23.6
O=C1CCSC2(C(=O)N(Cc3ccc(F)cc3)c3ccccc32)N1c1ccc(Cl)cc1 (centres undefined) | nt | nt | 0.5% | nt | -79.5*
COc1cc(-c2cc(OC)c3c(C)oc(C)c3c(=O)c2)ccc1OC(=O)c1cccc(Cl)c1 | nt | nt | -1.9% | nt | -76.2*
CCCCOc1ccc(Br)cc1CSC(=N)N | 11.3% | 3.8%[15.4 µM] | 0.6% | i | -71.2*
CC(C)OC(=O)CSc1nnc(CNc2nc(-c3ccccc3)cs2)n1C | -2.6%[15.4 µM] | -3.5% | 0.6% | -103.2%* | -6.7
CCOC(=O)c1c(C)nc2sc3c(=O)n(-c4ccc(C(C)=O)cc4)cnc3c2c1-c1ccc(Cl)cc1 | 6.2% | 14.3% | 2.3% | i | -1.6
COc1cc(NC(=O)C(C)Oc2ccccc2)ccc1NC(=O)COc1ccccc1 (centres undefined) | 39.8µM* | -23.6% | -0.3% | i | -6.7
Cc1ccc(NC(=O)C2CCN(C(=O)c3cnn(-c4ccccc4)c3-n3cccc3)CC2)cc1C | nt | nt | 0.8% | nt | nt
Cc1ccccc1CS(=O)(=O)c1ncc(Cl)c(C(=O)Nc2nnc(C(C)C)s2)n1 | nt | nt | 0.2% | nt | ?
Cc1cc(C)c(S(=O)(=O)Nc2ccc(-c3ccc(N4CCCCC4)nn3)cc2)c(C)c1 | nt | nt | -0.5% | nt | -25.2
CCC(C(=O)NCCc1ccco1)n1nc(C)c2c(C)n(-c3ccccc3)nc2c1=O (centres undefined) | -7.8% | 1.7% | 1.6% | i | -11.3
O=C(NC(=S)Nc1ccccc1)c1ccc(-c2ccccc2)cc1 | 5.5% | 12.8% | 1.6% | i | 11.3
Cc1ccc(NS(=O)(=O)c2ccc3c(c2)CCN3C(=O)C2CC2)c(C)c1 | nt | nt | 4.0% | nt | nt
CC(C)(C)C(=O)OCCNc1nc(-c2ccccc2)nc2ccccc12 | 50.1µM* | ? | 0.0% | i | ?
COc1cc(C2CC(=O)N(Cc3cccc(F)c3)c3ccccc3S2)cc(OC)c1OC (centres undefined) | nt | nt | -3.8% | nt | nt
SMILES | gsp antag | gsp ag | RXFP1 agonist | Akt phos inh | RXFP1 antag
COCCNc1ccc(-c2nc(-c3ccccn3)no2)cc1[N+](=O)[O-] | nt | nt | -3.3% | nt | nt
Cc1nc2ccn(Cc3ccco3)c(=O)c2cc1C(=O)Nc1ccc(F)cc1 | nt | nt | -0.1% | nt | 1.7
Cc1ccc(/C(O)=C2\C(=O)C(=O)N(CC(C)O)C2c2cccc(F)c2)cc1 (centres undefined) | 20.8% | ? | 14.7% | -112.7%* | 21.0
O=S(=O)(c1ccc(Cl)s1)N1CCN(C/C=C/c2ccccc2)CC1 | -9.4% | 3.9% | 0.7% | i | -6.5
CSc1ccc(CNC(=O)C2CCCN(S(=O)(=O)N(C)c3ccc(F)cc3)C2)cc1 (centres undefined) | nt | nt | 0.7% | nt | -39.4
O=[N+]([O-])c1ccc(C2CN=C(Nc3ccccc3)S2)cc1 (centres undefined) | 10.1% | -72.0% | 0.3% | i | -3.5
CCCN1C(=O)S/C(=C/c2ccc(N3CCOCC3)o2)C1=O | -11.1% | -42.9% | -5.0% | i | -91.9*
CCN1CCN(c2cc(C)c3cc(NC(=O)c4cc(Br)ccc4Cl)ccc3n2)CC1 | nt | nt | -0.5% | nt | -26.2
O=C(Nc1ccc(Cl)cn1)C1C(c2ccccc2)C1(Cl)Cl (centres undefined) | -5.1% | -0.3%[15.4 µM] | 0.7% | i | -98.2*
COc1ccc(CNC(=O)CCc2c(C)nc3c4cccnc4nn3c2C)cc1 | nt | nt | ? | nt | -12.8
CCOC(=O)/C(=N\Nc1cc(Cl)ccc1Cl)N1CC(C)OC(C)C1 (centres undefined) | 1.6% | ? | 0.1% | i | -11.2
COc1ccc2[nH]c(=O)c(CN(CC3CCCO3)C(=O)Nc3ccc(F)cc3)cc2c1 (centres undefined) | 31.6µM* | 10.5% | -0.6% | i | nt
COC(=O)c1c(-c2cccs2)csc1NC(=O)COc1ccc(C(C)C)cc1 | nt | nt | 11.2% | nt | -20.9
CCn1c(SCC(=O)N2CCc3ccccc3C2)nc2c1c(=O)n(C)c(=O)n2C | 2.5% | ? | 9.7% | i | -2.9
COc1ccccc1N1CCN(CC(O)COc2ccc(C)cc2C(C)(C)C)CC1 (centres undefined) | nt | nt | 5.7% | nt | -82.9*
CSc1cccc(NC(=O)C2CCN(S(=O)(=O)c3cnc[nH]3)CC2)c1 | 10.4% | -5.8% | 2.9% | i | -62.5*
CC(C)(C)c1ccc(C(=O)/C(C#N)=C/c2cccs2)cc1 | -10.0% | 6.1% | 2.8% | i | -86.8*
CC(C(=O)Nc1nc(-c2ccc(F)c(F)c2)cs1)N1C(=O)C2CC=CCC2C1=O (centres undefined) | 35.5µM* | -3.1% | 0.8% | i | ?
O=C(Nc1ccccc1)C1C(c2ccccc2)C1(Cl)Cl (centres undefined) | 1.5% | 10.7%[15.4 µM] | -0.9% | i | -38.8
CC(C)OCCCNc1nc(-c2ccccc2)nc2ccccc12 | ? | 9.8% | 1.7% | i | -21.2
COCCNC(=O)C1CCN(S(=O)(=O)N2CCC3(CC2)OCCO3)CC1 | 10.3% | 0.0% | 3.5% | -81.8%* | -8.1
Cc1ccc(Cl)cc1N1CCN(C(=O)Cn2cnc3nc4c(cc3c2=O)CCCC4)CC1 | nt | nt | 2.6% | nt | -67.7*
O=C(CSc1ccc(Cl)cc1)c1ccco1 | 8.0% | -4.3% | 1.4% | -96.7%* | -15.4
CC(C)=CCOc1ccc(/C=C/C(=O)c2ccc(OCC=C(C)C)cc2OCC(=O)O)cc1 | nt | nt | nt | nt | -102.3*
